JMJD2E inh = blocks human JMJD2E demethylase activity; B2RXH2; JMJD2E catalytic domain, FDH-coupled NADH fluorescence (FDH is formaldehyde dehydrogenase); Potency, µM (series often up to 57.1 µM), inactives show at the highest dose activity change, negative = inhibition, actives largely listed as inhibitors; 230,000 tested, 1.6% active;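 also: 0% = wells with enzyme and -100% = buffer wells without enzyme; nearly all actives have a fitted effect of over 50% in size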
Tau fluor cs = counter-screen for tau fibril formation inhibitors | tau K18 P301L Alexa594 fluorescence, heparin fibrillization | Potency, µM (highest dose often 57.7 µM), for inactives: at the top dose activity change, negative = decrease | 280,000 tested, 0.93% active | AID 1463; active = well fitted curve in the direction sought with a large enough effect; inconclusive = small, poorly fitted or top-dose-only effect, or another doubt; inactive = no such curve, though single readings can be large; an effect the other way counts as inactive or inconclusive; also: nearly all actives have a fitted effect of over 55% in size
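Human tau K18 P301L (15 uM unlabeled, 0.24 uM Alexa 594-labeled) in 100 mM sodium acetate pH 7 with 20 uM heparin, 6 hr at 37 C. ThT 30 uM added, 1 hr ambient; Alexa 594 FP and total fluorescence read at 555/632 nm.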
Tau fibril ThT = inhibitors of human tau fibril formation, thioflavin T binding | recombinant tau K18 P301L (four-repeat tau fragment), heparin-induced fibrillization, ThT fluorescence | Potency, µM (top dose mostly 57.4 µM), inactives show top-dose activity, negative = inhibition, most hits filed as inhibitors | 270,000 tested, 2.1% active; active = well fitted curve in the direction sought with a large enough effect; inconclusive = small, poorly fitted or top-dose-only effect, or another doubt; inactive = no such curve, though single readings can be large; an effect the other way counts as inactive or inconclusive; also: nearly all actives have a fitted effect of over 55% in size
Target sequence (P10636 561-689 P618L limits assumed): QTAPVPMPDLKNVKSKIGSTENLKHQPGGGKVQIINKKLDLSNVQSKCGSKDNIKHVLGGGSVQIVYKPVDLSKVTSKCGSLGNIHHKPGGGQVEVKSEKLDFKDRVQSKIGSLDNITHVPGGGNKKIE
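K18 P301L tau (15 uM + 0.24 uM Alexa 594-tagged), heparin 20 uM, NaOAc pH 7, 6 h 37 C; ThT 30 uM, 1 h RT, ex 450/em 510 nm.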
ALDH1A1 inh = inhibitors of human aldehyde dehydrogenase 1A1; P00352; Purified ALDH1A1, NADH fluorescence, propionaldehyde substrate; Potency, µM (doses to about 75.3 µM), for the others: at the highest dose activity, negative = inhibition, most hits filed as inhibitors; 220,000 tested, 7.3% active;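 also: plate controls were no enzyme wells and a reference inhibitor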
HPGD inh = HPGD (human) dehydrogenase inhibition | AID 894 | Potency, µM, for inactives: at the highest dose activity change, negative = inhibition, most hits filed as inhibitors | purified HPGD, NADH fluorescence kinetic, PGE2 substrate | P15428 | 150,000 tested, 4.3% active
Target sequence (P15428 whole entry, looked up): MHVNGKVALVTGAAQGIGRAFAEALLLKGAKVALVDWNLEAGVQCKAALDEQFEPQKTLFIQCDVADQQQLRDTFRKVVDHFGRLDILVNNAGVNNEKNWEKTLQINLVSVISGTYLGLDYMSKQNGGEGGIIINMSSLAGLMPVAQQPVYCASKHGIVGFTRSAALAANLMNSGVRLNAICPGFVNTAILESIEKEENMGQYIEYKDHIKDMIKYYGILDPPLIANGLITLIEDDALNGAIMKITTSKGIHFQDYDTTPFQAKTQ
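20 nM HPGD preincubated 15 min at room temperature with compound in 50 mM Tris-HCl pH 8, 0.01% Tween 20. Started with 1 mM NAD+ and 30 uM prostaglandin E2; NADH fluorescence (360/450 nm) read 5 times over 30-s intervals, last minus first.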
Tau FP inhib = inhibitors of human tau fibril formation; P10636; K18 P301L tau heparin fibrillization, Alexa594 FP, 6 h; Potency, µM (titrated, usually from 57.7 µM), inactives show at the top dose activity, negative = inhibition, most hits filed as inhibitors; 280,000 tested, 0.39% active; AID 1468; active = well fitted curve in the direction sought with a large enough effect; inconclusive = small, poorly fitted or top-dose-only effect, or another doubt; inactive = no such curve, though single readings can be large; an effect the other way counts as inactive or inconclusive; also: nearly all actives have a fitted effect of over 55% in size
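FP of Alexa 594-tau after heparin (20 uM) induction. Substrate: human K18 P301L, 15 uM unlabeled, 0.24 uM labeled. Buffer 100 mM sodium acetate pH 7. 6 hr, 37 C.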
Active calls of the source: *; ? = inconclusive; . = not tested or not shown; ! = a repeat was not active; [ ] = remark or other dose. A selection: hits, their analogues and other compounds. The true share with any hit is near 9.9%. Unless noted, calls follow the shape of the dose curve; as a rule, active = well fitted inhibition curve with a large enough effect (not every such curve was filed as active); inconclusive = small, poorly fitted or top-dose-only effect, or another doubt; inactive = no such curve, though single readings can be large or run the other way. Unless noted, % is scaled to controls: 0 for no effect and ±100 for the full control effect; potency is read from the fitted curve at half-maximal effect.

SMILES	JMJD2E inh	Tau fluor cs	Tau fibril ThT	ALDH1A1 inh	HPGD inh	Tau FP inhib
COc1ccc(C2C(C(=O)c3ccco3)=C(O)C(=O)N2CCOCCO)cc1OC (centres undefined)	133%	-4%	?	20µM*	-24%	-11%
O=[N+]([O-])c1cc2c(cc1/C=N/n1c(-c3ccccc3)n[nH]c1=S)OCO2	-1%	-19%	?	13µM*	3.2µM*	7%
CC1CN(C(=O)C2CC2)C(C)CN1C(=O)C1CC1 (centres undefined)	-8%	-30%	?	1%	-13%	0%
Cc1cc(NS(=O)(=O)c2ccc(NS(=O)(=O)c3ccc(CC(C)C)cc3)cc2)nc(C)n1	?	-13%	-11%	32µM*	.	-2%
C(=C\c1ccco1)/C=N/n1cnnc1	14µM*	-29%	25µM*	3.2µM*	32µM*	32µM*
COc1cc(C(=O)N2CCc3ccccc32)ccc1OCc1c(C)noc1C	2%	-2%	-3%	.	.	6%
CCOc1ccc(N2CC(NC(=O)C(=O)c3c[nH]c4ccccc34)CC2=O)cc1 (centres undefined)	.	-14%	-8%	.	.	?
COc1ccc(S(=O)(=O)NCCC(=O)NCc2cccs2)cc1	2%	1%	3%	-3%	-3%	-1%
O=C(COC(=O)COc1ccccc1[N+](=O)[O-])Nc1ccccc1Br	-1%	6%	11%	18µM*	-18%	7%
CC1(C)CN=C(N(Cc2ccccc2)C(=O)Nc2ccccc2)S1	-3%	9%	6%	6%	-13%	-6%
O=C(COC(=O)c1ccc(Br)o1)Nc1nc2ccccc2s1	5%	?	?	5%	-4%	-5%
Cc1ccc(C(=O)O)cc1NC(=S)NC(=O)c1ccc(-c2ccc(Cl)cc2)o1	?	-19%	.	.	.	1%
Cc1ccccc1OCCSCc1nc2ccccc2[nH]1	5%	-25%	-9%	5%	-5%	7%
O=C(Nc1nnc(C2CC2)s1)c1cc([N+](=O)[O-])ccc1N1CCCCC1	4%	-10%	-8%	-10%	-9%	13%
NNC(=O)c1sccc1OCc1cccc(C(F)(F)F)c1	-4%	-15%	-19%	?	.	-9%
Cc1ccc(NC2=Nc3ccccc3CC2)cc1	-1%	-4%	-16%	-1%	32µM*	5%
C=CCn1c(SCC(=O)c2ccc(OC)cc2)nnc1-c1cc2cccc(OC)c2o1	-12%	10%	-4%	-10%	2%	-6%
Cc1ccc(S(=O)(=O)c2c(Nc3cc(C)ccc3C)sc(C(=O)c3ccc4c(c3)OCO4)c2N)cc1	.	-5%	0%	.	.	-6%
CC(=O)Nc1cccc(NC(=O)c2ccc(C)c([N+](=O)[O-])c2)c1	-10%	-7%	-12%	-5%	.	4%
COc1cccc(C(=O)/C=C/c2ccc(OCC#N)c(OC)c2)c1	-2%	-8%	-1%	8.9µM*	-23%	-3%
Cc1ccc2[nH]c(=O)c(CN(Cc3ccc4c(c3)OCO4)Cc3nnnn3C3CCCC3)cc2c1	?	-7%	1%	20µM*	-27%	8%
CC(=O)OCCn1c2nc(=O)[nH]c(=O)c-2nc2cc(C)c(C)cc21	2.8µM*	-8%	?	1%	.	-12%
CC(=O)Nc1cccc(-c2csc(Nc3cc(C)ccn3)n2)c1	?	18µM*[quencher]	?	?	-18%	5%
CC(=O)c1ccc(NC(=S)Nc2cccc3cnccc23)cc1	18µM*	-23%	?	.	.	-16%
COc1ccc(N2CCN(C(=O)c3oc4ccccc4c3C)CC2)cc1	2%	-24%	?	-17%	.	6%
SMILES	JMJD2E inh	Tau fluor cs	Tau fibril ThT	ALDH1A1 inh	HPGD inh	Tau FP inhib
O=C(Cc1cc(=O)[nH][nH]1)N/N=C/C(Cl)=C/c1ccccc1	-17%	?	2.8µM*	-6%	-28%	?
COC(=O)c1cc2c(-c3ccccc3)cc3ccccn3c-2c1C(=O)OC	-1%	?	16µM*	?	-7%	10%
NC(=O)CSc1nnc(-c2ccc(S(=O)(=O)N3CCCCC3)cc2)n1-c1ccccc1	?	-13%	-12%	16µM*	-26%	-7%
Nc1sc2c(c1C(=O)NCCc1ccccc1)CCC2	0%	-19%	?	20µM*	.	?
CN(C)S(=O)(=O)c1ccc(-c2csc(N/N=C/c3ccc(O)cc3)n2)cc1	-19%	10µM*[quencher]	14µM*	.	.	-6%
CN(C)c1cc(Cl)c2nonc2c1N	-28%	?	25µM*	.	.	?
CSc1nnc(-c2sc3cc(C(F)(F)F)cnc3c2-c2ccccn2)n1C	?	-4%	5%	?	?	-13%
CC(=O)Nc1ccc(N=Cc2nc(-c3ccc(C)cc3)oc2O)cc1	-2%	?	4.5µM*	-5%	-17%	1%
O=C(N/N=C/c1ccc(N2CCCCC2)o1)C(O)(c1ccccc1)c1ccccc1	?	-24%	?	?	32µM*	?
CC(=O)N=Cc1c(C)c(C#N)c(=O)n(C)c1O	?	-19%	?	-3%	.	-10%
COc1ccc(NC(=O)Cc2cccc(F)c2)cc1S(=O)(=O)Nc1ccccc1Cl	-10%	14µM*[quencher]	.	.	.	?
O=C(CSc1nncs1)N1c2ccccc2Sc2ccccc21	1%	-16%	?	10µM*	-8%	4%
Cc1cccc(NC(=S)N=Nc2c(O)[nH]c3ccccc23)c1	-1%	14µM*[quencher]	7.9µM*	-3%	-15%	-1%
c1ccc(Cn2nnc3c(N4CCCC4)ncnc32)cc1	10%	-4%	-6%	?	-11%	3%
Cc1ccc(CNC(=O)CS(=O)(=O)Cc2nc(-c3ccccc3C)oc2C)cc1	.	-1%	11%	.	.	5%
Cc1ccccc1-c1noc(N)c1C#N	1%	3%	-2%	-2%	-15%	-4%
COc1ccc(OC)c(/C=C2\SC(=S)N(N3CCOCC3)C2=O)c1	5%	-13%	?	?	.	3%
CCn1c(C)cc(/C=C2/SC(=S)NC2=O)c1C	5%	-27%	13µM*	?	?	0%
CCN(CC)CC(=O)Nc1ccc(C)cc1Br	-2%	3%	?	13µM*	16µM*	-5%
